Source: PubChem BioAssay (NCATS)
Results filed as inconclusive are left out. A call without a number means that no potency is given here. The source made the active and inactive calls. Calls come from the whole dose curve; as a rule, active = well fitted cell-killing curve with a large enough effect; inconclusive = small, poorly fitted or top-dose-only effect; inactive = no such curve, though single readings can be large or run the other way.

Test: qHTS of pediatric cancer cell lines to identify multiple opportunities for drug repurposing: Confirmatory screen for DAOY cells (AID 1347114); note: nearly all actives have a fitted effect of over 65% in size
Details: DAOY medulloblastoma cells viability, cytotoxicity qHTS; series mostly up to 45.9 µM
Description: Drug repurposing or repositioning has been offered as a strategy for drug development in oncology programs. This approach has special potential for childhood cancers and other rare or orphan diseases, where the expected return on new drug development has been a disincentive to pharmaceuticals.
In this project we exploit the poly-pharmacology of drugs to discover new indications via phenotypic screening of a panel of 19 well-characterized cell lines derived from solid tumors seen in children and adolescents. The goal is to identify approved drugs with previously unrecognized anticancer properties that has the potential to reveal new mechanisms and biological processes involved in carcinogenesis or drug resistance. We employed a titration-based paradigm (quantitative high-throughput screening or qHTS), where all compounds were tested at multiple concentrations for their effect on cell viability. Concentration-response curves (CRCs) were derived directly from the primary screen, and both potency and efficacy values were used to identify compounds with robust bioactivity profiles. We screened the NIH Chemical Genomics Center (NCGC) Pharmaceutical Collection (NPC) and Mechanism Interrogation Plate (MIPE) small molecule collections of approved and investigational compounds against these cell lines; and measured metabolically active cells after 48 hours of compound treatment as a proxy for cell viability.
Assay Submitter: Nathalia J. Martinez, National Center for Advancing Translational Sciences, National Institutes of Health, Rockville, MD, USA; email: natalia.martinez@nih.gov
[1] Shen, M et al. Quantitative high-throughput phenotypic screening of pediatric cancer cell lines identifies multiple opportunities for drug repurposing. Oncotarget 2017 Dec 19;9(4):4758-4772. PMID 29435139.
The cells were obtained from University of North Carolina (UNC), Pediatric Preclinical Testing Program (PPT), and Coriell Institute (CI).
qHTS cell viability assay:
Cells were assayed in growth media at a density of 500-1,000 cells/well. Five microliters of cells were dispensed into 1,536-well, white, solid-bottom, TC-treated plates (Greiner Bio One) using a multidrop dispenser and incubated at 37 degrees C, 5% CO2, under a humidified atmosphere for 5 hours. Twenty-three nanoliters of compounds and controls (neutral control DMSO or positive control bortezomib at final concentration of 2.3 µM) were subsequently transferred by Kalypsys pintool. For primary screens, the MIPE collection was tested at 11-point dilutions (final concentrations range from 0.78 nM to 46 µM) and the NPC collection at 8-point dilutions (final concentrations range from 0.59 nM to 46 µM). Compounds tested in follow-up screens were assayed at 11-point dilutions. Cells were incubated for 48 hours, followed by addition of 3 uL of CellTiter-Glo (Promega). After a 15 min incubation at room temperature, samples were analyzed for luminescence intensity using a ViewLux High-throughput CCD imager equipped with clear filters.
Potency is the fitted concentration of half-maximal effect.

Structure (SMILES) | Potency
Nc1ccn([C@@H]2O[C@H](CO)[C@@H](O)[C@H]2O)c(=O)n1 | inactive
COC1CCC(C(=O)c2ccc3nc4c(cc3c2)CCCO4)CC1 (stereo not given) | 23.3 µM (active)
Nc1ncnc2c1ncn2[C@@H]1O[C@H](CO)[C@@H](O)[C@@H]1O | inactive
Cc1ccc2c(c1)C(=O)[C@]1(O)CCN(c3ccccc3)C1=N2 | inactive
Cc1nn(Cc2ccccc2Cl)c(C)c1CN(C)CC(O)COc1ccc(Cl)cc1 (stereo not given) | 23.3 µM (active)
CC1(C)CC(=O)c2c(C(F)(F)F)nn(-c3ccc(C(N)=O)c(NC4CCC(O)CC4)c3)c2C1 (stereo not given) | inactive
COc1cc(CNC(=O)CCCCC=CC(C)C)ccc1O | inactive
CCN(CCO)CCCOc1ccc2c(Nc3cc(CC(=O)Nc4cccc(F)c4)[nH]n3)ncnc2c1 | inactive
COc1ccc2c(c1)c(C1=C(c3c[nH]c4ccccc34)C(=O)NC1=O)cn2CCCN(C)C | 23.3 µM (active)
CC[C@]1(O)C[C@H]2CN(CCC3=c4ccccc4=N[C]3[C@@](C(=O)OC)(c3cc4c(cc3OC)N(C)[C@H]3[C@@](O)(C(N)=O)[C@H](O)[C@]5(CC)C=CCN6CC[C@]43[C@@H]65)C2)C1 | 0.261 µM (active)
NC(N)=Nc1nc(CSCCC(N)=NS(N)(=O)=O)cs1 | inactive
C[C@@H]1[C@H](O)[C@@H](C)C=CC=CC=CC=CC=CC=CC=C[C@H](O[C@@H]2O[C@H](C)[C@H](O)[C@H](N)[C@@H]2O)C[C@@H]2O[C@](O)(C[C@@H](O)C[C@@H](O)[C@H](O)CC[C@@H](O)C[C@@H](O)CC(=O)O[C@H]1C)C[C@H](O)[C@@H]2C(=O)O | inactive
COC(=O)[C@H](c1ccccc1Cl)N1CCc2sccc2C1 | inactive
C=C1[C@H](n2cnc3c(=O)[nH]c(N)nc32)C[C@H](O)[C@H]1CO | inactive
CC(=O)N1CCN(c2ccc(OCc3nn(C)c(C)c3-c3cccc4c(CCCOc5cc(C)c(Cl)c(C)c5)c(C(=O)O)n(Cc5cccnc5)c34)cc2)CC1 | inactive
COc1ccc(-c2ccc3ncc4c(c3c2)n(-c2ccc(N3CCNCC3)c(C(F)(F)F)c2)c(=O)n4C)cn1 | 2.33 µM (active)
CC1CNc2c(cccc2S(=O)(=O)N[C@@H](CCCN=C(N)N)C(=O)N2CC[C@@H](C)C[C@@H]2C(=O)O)C1 (stereo not given in full) | inactive
Cc1cnc(-c2cc(N3CCN(C(=O)CCS(C)(=O)=O)CC3)ncc2Cl)c(C)c1 | inactive
Nc1[nH]nc2nnc(-c3c(-c4ccccc4)nn4ccccc34)cc12 | inactive
CC(C)(C)c1[nH]cnc1C=c1[nH]c(=O)c(=Cc2ccccc2)[nH]c1=O | 0.018 µM (active)

Structure (SMILES) | Potency
CC1=C[C@@H]2[C@@H]([C@@H](O)C[C@@]3(C)[C@H]2C[C@@H](C)[C@]3(O)C(=O)CO)[C@@]2(C)Cc3cnn(-c4ccccc4)c3C=C12 | inactive
FC(F)(F)c1ccc(C=Cc2nc(COc3ccc(CCCCn4ccnn4)cc3)co2)cc1 | 0.261 µM (active)
CC[C@H](NC(=O)[C@H](C)NC)C(=O)N1C[C@@H](O)C[C@H]1Cc1c(-c2[nH]c3cc(F)ccc3c2C[C@H]2C[C@H](O)CN2C(=O)[C@H](CC)NC(=O)[C@H](C)NC)[nH]c2cc(F)ccc12 | 5.22 µM (active)
Cc1ccc(C(=O)N(CCCN)[C@@H](c2nc3cc(Cl)ccc3c(=O)n2Cc2ccccc2)C(C)C)cc1 | 0.012 µM (active)
CCC[C@H](N[C@@H](C)C(=O)N1[C@@H]2CCCC[C@H]2C[C@H]1C(=O)O)C(=O)OCC | inactive
C[C@@]1(c2cc(-c3cncnc3)c(F)cc2F)CCSC(N)=N1 | inactive
CCC[C@H](Nc1nc(-c2ccc(NC(=O)NCC)c(OC)c2)ncc1C)c1cccnc1 | 0.0827 µM (active)
CC1=C(CC(=O)O)c2cc(F)ccc2C1=Cc1ccc(S(C)=O)cc1 (stereo not given) | inactive
CC(C)CN(C[C@@H](O)[C@H](Cc1ccccc1)NC(=O)O[C@H]1CO[C@H]2OCC[C@H]21)S(=O)(=O)c1ccc(N)cc1 | inactive
CN(C)CC[C@H](CSc1ccccc1)Nc1ccc(S(=O)(=O)NC(=O)c2ccc(N3CCN(Cc4ccccc4-c4ccc(Cl)cc4)CC3)cc2)cc1[N+](=O)[O-] | 16.5 µM (active)
CC1(C)OC2CC3C4CC(F)C5=CC(=O)C=CC5(C)C4C(O)CC3(C)[C@]2(C(=O)CO)O1 (stereo not given in full) | inactive
CCOC(=O)[C@H](CCc1ccccc1)N[C@@H](C)C(=O)N1CCCC1C(=O)O (stereo not given in full) | inactive
CC1C(=O)OC2C(O)C34C5CC(C(C)(C)C)C36C(OC(=O)C6O)OC4(C(=O)O5)C12O (stereo not given) | inactive
CC(C)n1c(C=C[C@H](O)C[C@H](O)CC(=O)O)c(-c2ccc(F)cc2)c2ccccc21 | 3.69 µM (active)
CN(C)CCN(C)C(=O)c1ccc(NC(=O)Nc2ccc(-c3nc(N4CCOCC4)c4ccn(CC(F)(F)F)c4n3)cc2)cc1 | 20.8 µM (active)
CN[C@@H]1CN(c2ccc3c(=O)c(C(=O)O)cn(-c4nccs4)c3n2)C[C@@H]1OC | 11.5 µM (active)
C=CC(=O)Nc1cccc(Sc2nc(Nc3ccc(N4CCN(C)CC4)cc3)ncc2Cl)c1 | 23.3 µM (active)
Cc1ccc(C(=O)N(CCCN)[C@@H](c2oc3cc(Cl)ccc3c(=O)c2Cc2ccccc2)C(C)C)cc1 | 0.0052 µM (active)
Nc1ccc(-c2ccc3ncc4ccc(=O)n(-c5cccc(C(F)(F)F)c5)c4c3c2)cn1 | 3.69 µM (active)
CO[C@H]1/C=C\O[C@@]2(C)Oc3c(C)c(O)c4c(O)c(c5c(nc6cc(C)ccn65)c4c3C2=O)NC(=O)C(C)=CC=C[C@H](C)[C@H](O)[C@@H](C)[C@@H](O)[C@@H](C)[C@H](OC(C)=O)[C@H]1C | inactive
